Screening results: PubChem BioAssay, National Center for Advancing Translational Sciences (NCATS)
Compounds with a hit are over-represented: about 2.1% of the library has one in this group of screens.
aSyn rescue – inhibitors of alpha-synuclein toxicity in yeast; Yeast expressing alpha-synuclein, growth rescue, BacTiter-Glo, 24 h; actives 0.14% (n = 370,000); Potency, µM (series often up to 46.1 µM), hits mostly activators; also: nearly all actives have a fitted effect of over 65% in size
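Screening used galactose-induced yeast with toxic alpha-synuclein levels, exposed to compound for 24 hr at 30 deg C. Cell growth, read with BacTiter-Glo luminescence, gave the measured signal.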
Abeta rescue – A-beta toxicity reversal in yeast | Potency, µM (doses to about 46.1 µM), hits mostly activators | yeast expressing A-beta42, growth rescue, OD600, 48 h; response scale: 0% DMSO, 100% iron-clioquinol control | actives 0.063% (n = 410,000) | AID 1347071; also: nearly all actives have a fitted effect of over 55% in size
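Growth rescue measured by 600 nm absorbance after 48 h yeast culture at 30 C with compound. Values normalized between DMSO and an equimolar ferric chloride plus clioquinol control.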
TDP-43 yeast inh – TDP-43 toxicity inhibition in yeast; Potency, µM (series often up to 46.1 µM), most hits filed as activators; AID 652104; TDP-43 expressing yeast growth rescue, BacTiter-Glo, 24 h; actives 1.8% (n = 410,000); also: nearly all actives have a fitted effect of over 50% in size
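Luminescence from BacTiter-Glo reports growth of TDP-43-expressing yeast after 24 hr at 30 deg C with compound. Cells were raffinose-pregrown to mid-log, then seeded in galactose medium at OD600=0.02.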
FUS suppressor – FUS proteinopathy suppression in yeast; Potency, µM (top dose mostly 76.6 µM), hits mostly activators; S. cerevisiae FUS-expressing, growth rescue, OD600, 24 h; AID 1347120; actives 0.24% (n = 390,000); also: nearly all actives have a fitted effect of over 55% in size
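Quantitative HTS measuring growth restoration of FUS-toxic yeast. Galactose-induced cells (OD 0.005) were exposed 24hr at 30C to compounds at several concentrations, then absorbance at 600 nm was recorded.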
Each line names hits and unclear results; the compound was inactive in the other large screens; ! = not confirmed by another sample. Calls follow the shape of the dose curve; as a rule, active = well fitted curve in the direction sought with a large enough effect; inconclusive = small, poorly fitted or top-dose-only effect, or another doubt; inactive = no such curve, though single readings can be large; an effect the other way counts as inactive or inconclusive.

CC(C)COC(=O)NCCOC(=O)Nc1cccc(Cl)c1	TDP-43 yeast inh 25.1µM
c1ccc2c(c1)CCN(c1nc3ccccc3n3cnnc13)C2	TDP-43 yeast inh 35µM
COc1ccc(-c2cc(C(F)(F)F)nc(NCc3ccccc3)n2)cc1	none (no result: aSyn rescue)
Cc1nc(NC(=O)/C=C/c2ccccc2)sc1C(=O)Nc1cccc(Cl)c1	none
NC(=S)Nc1cccc(Cl)c1	none
CC(C)CN(C(=O)c1ccc(=O)n(C)n1)c1nc2ccccc2s1	TDP-43 yeast inh 15.8µM
Brc1ccc(Cn2c(-c3cncs3)nc3ccccc32)cc1	TDP-43 yeast inh inconclusive
COc1ccccc1CC(=O)Nc1c[nH]c(=O)[nH]c1=O	none
COc1ccccc1-c1cc2ccccc2[nH]1	TDP-43 yeast inh 15.8µM
Cc1nc(-c2ccc(S(=O)(=O)Nc3cc(Cl)ccc3C)cc2)co1	aSyn rescue inconclusive, TDP-43 yeast inh 22.4µM
CCOC(=O)c1c(NC(=O)c2nn(CC)cc2Br)sc(C)c1C	none
O=C(Oc1cc2oc(=O)cc(-c3ccccc3)c2cc1Cl)C1CCCCC1	TDP-43 yeast inh 3.5µM
CCOC(=O)c1c(NC(C)=O)sc2c(O)cccc12	none (no result: aSyn rescue)
Cc1ccc(C(=O)Nc2ccccc2C(=O)N2CC3(C)CC2CC(C)(C)C3)cc1 (stereo unspecified)	TDP-43 yeast inh inconclusive
CCC(Sc1nc2ccccc2c2nc(CCc3c(C)n[nH]c3C)nn12)C(=O)Nc1ccccc1F (stereo unspecified)	none (no result: aSyn rescue)
O=C(COC(=O)C1CCCC1)Nc1cccc(Cl)c1Cl	none
Cc1ccc(-c2cc(NC(=O)COc3ccc(Cl)c(C)c3)on2)cc1	none (no result: aSyn rescue)
O=C(NCCc1csc(-c2ccc(C(F)(F)F)cc2)n1)c1ccc(F)c(F)c1	TDP-43 yeast inh 25µM, FUS suppressor inconclusive
Cc1ccc2c(c1)c1c(n2CC(O)Cn2c(C)nc3ccccc32)C(=O)CCC1 (stereo unspecified)	none
O=S(=O)(NCCOc1ccccc1F)c1cccc(Br)c1	Abeta rescue inconclusive, TDP-43 yeast inh 13µM
CN(C)c1nc2c(cnn2C)c(=O)[nH]1	none
Brc1ccc(-c2nc(-c3ccncc3)no2)cc1	none
Cc1ccc(C)c(N2CCN(C(=O)CCC(=O)N3CCOc4ccc(Cl)cc43)CC2)c1	aSyn rescue inconclusive, Abeta rescue inconclusive, TDP-43 yeast inh inconclusive, FUS suppressor 25µM
COc1ccccc1NC(=O)CSc1ccc(-c2ccccn2)nn1	Abeta rescue inconclusive, TDP-43 yeast inh 22µM
COc1cc(OC)nc(-n2ncc(Br)c(Br)c2=O)n1	TDP-43 yeast inh 11µM
O=C(CCCOc1cccc(Br)c1)NCCOc1ccccc1	TDP-43 yeast inh 13µM
COC(=O)c1ccc(CSc2nnc(CS(=O)Cc3ccc(Br)cc3)n2-c2ccccc2)cc1 (stereo unspecified)	TDP-43 yeast inh 25.1µM (no result: FUS suppressor)
CC(=O)c1ccc(NC(=O)c2ccc(CSc3ccccc3)o2)cc1	TDP-43 yeast inh 16µM
COc1ccc(CC(=O)NC(=S)Nc2cccc(C)c2)cc1	none
Cc1ccc(C2=NC3(CCCC3)N=C2SCC(=O)Nc2ccc3c(c2)OCCO3)cc1	none
Cc1ncsc1CCOC(=O)C12CC3CC(CC(C3)C1)C2	TDP-43 yeast inh 20µM
O=C(NCc1cccs1)C1C(=O)Nc2ccccc2C(=O)N1C1CCCC1 (stereo unspecified)	none
CC(C)(C)c1csc(NC(=O)c2cccs2)n1	TDP-43 yeast inh 16µM
O=C(c1ccco1)N1CCN(c2ccc([N+](=O)[O-])cc2Cl)CC1	TDP-43 yeast inh 14.1µM
Cn1ccsc1=NC(=O)c1ccc(Cl)cc1	TDP-43 yeast inh 11.2µM
O=C(CSCc1ccc(F)cc1)N1CCN(c2ccc(Cl)cc2)CC1	TDP-43 yeast inh 17.8µM, FUS suppressor inconclusive (no result: aSyn rescue)
COc1ccc(C2CC2/C(C)=N/OC(=O)C2CC2)cc1 (stereo unspecified)	TDP-43 yeast inh 14.1µM
CCS(=O)(=O)N1CCc2cc(C(=O)NCCc3ccc(OC)cc3)ccc21	none (no result: aSyn rescue)
COc1ccc(C(NC(=O)c2ccc(-c3ccccc3)cc2)c2ccccc2)cc1 (stereo unspecified)	none (no result: FUS suppressor)
CSc1ncccc1C(=O)OCC(=O)NCCCc1ccccc1	TDP-43 yeast inh 17.8µM
CC(C)(C)c1csc(NNC(=O)c2ccc(Cl)cc2)n1	aSyn rescue 18µM, FUS suppressor inconclusive
COc1cc(F)ccc1-c1csc(C(O)c2ccccc2)n1 (stereo unspecified)	TDP-43 yeast inh 35.5µM, FUS suppressor inconclusive
O=C(c1ccc2c(c1)N(Cc1ccc(Cl)cc1)C(=O)c1ccccc1S2(=O)=O)N1CCCCCC1	FUS suppressor 28µM (no result: aSyn rescue)
COc1ccccc1C(=O)O/N=C(\N)c1ccccc1Cl	TDP-43 yeast inh 16µM
O=C(COc1ccccc1F)Nc1ccc(Cl)c(-c2nc3ccccc3[nH]2)c1	TDP-43 yeast inh 35.5µM, FUS suppressor inconclusive (no result: aSyn rescue)
COc1ccc(C(C)NC(=S)NCc2ccc(F)cc2)cc1OC (stereo unspecified)	none
CCOC(=O)C1CC(c2ccc(Cl)cc2)=NNC1=O (stereo unspecified)	none
O=C(CSc1ncc(-c2ccccc2)[nH]1)Nc1ccc(Cl)cc1	TDP-43 yeast inh 22µM (no result: aSyn rescue)
CCOc1ccc(C(C(=O)NC2CCCC2)N(CCCO)C(=O)c2ccc(-c3ccccc3)[nH]2)cc1 (stereo unspecified)	FUS suppressor 35.5µM
Nc1nc(NCC2CCCO2)nc(Nc2cccc(F)c2)c1[N+](=O)[O-] (stereo unspecified)	none
CCC(C)(C)n1nnnc1C(c1cc2ccc(OC)cc2[nH]c1=O)N1CCCCC1 (stereo unspecified)	none
CCc1ccc(OC(C)C(=O)N2CCC(c3nc4ccccc4s3)CC2)cc1 (stereo unspecified)	TDP-43 yeast inh 16µM, FUS suppressor inconclusive (no result: aSyn rescue)
Cc1ccc(C(=O)N/N=C/C=C/c2ccccc2)cc1	none
O=c1c2sc(-c3ccccc3)cc2nc2n1CCCCC2	TDP-43 yeast inh 11µM
COc1cc(/C(C#N)=C/c2cccc3ccccc23)c([N+](=O)[O-])cc1OC	none
CCOC(=O)N1CCN(C(=O)c2ccc3nc(-c4ccccc4)c(-c4ccccc4)nc3c2)CC1	TDP-43 yeast inh 18µM, FUS suppressor inconclusive
COC(=O)[C@]1(CNC(=O)C(C)(C)C)CC(=O)N(Cc2ccc(Cl)cc2)[C@@H]1c1ccc(OC)cc1	none (no result: aSyn rescue, Abeta rescue, TDP-43 yeast inh)
O=C(CCSCc1ccccc1Cl)N1CCN(c2ccc(F)cc2)CC1	TDP-43 yeast inh 15.8µM, FUS suppressor inconclusive (no result: aSyn rescue)
